High-throughput results from PubChem.
Pf Dd2 inh – Plasmodium falciparum Dd2 growth inhibition. P. falciparum Dd2 growth, SYBR Green, 72 h. Potency, µM (series often up to 28.9 µM), without a hit: at the top dose activity, negative = inhibition, usual class: inhibitors. 120,000 tested, 4.3% active; active = well fitted inhibition curve with a large enough effect;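 also: plate controls were DMSO vehicle for no effect and reference drug for full effect; nearly all actives have a fitted effect of over 65% in size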
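Infected erythrocytes (Dd2, 0.3% parasitemia, 2.5% hematocrit final) are added to compound in RPMI-1640/Albumax II medium, grown 72 h at 37C in low oxygen, then lysed with saponin/Triton-X containing SYBR Green and read by fluorescence.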
* marks the source's active call; other numbers are inactive results; ! = not confirmed by another sample; [ ] = remark or other dose. Shown is part of a subset that was picked to be rich in hits. Potency is read from the fitted curve at half-maximal effect.

CC1=NS(=O)(=O)N(CCc2ccccc2)C=C1C(=O)O was read as Pf Dd2 inh 8.4%.
`Cc1ccccc1Nc1nc(-c2cccc(Cl)c2)c2c(n1)-c1ccccc1OC2` gave Pf Dd2 inh -5.4%.
Screening O=C(NCc1ccccc1)c1ccc(CN2C(=O)NC3(CCOCC3)C2=O)cc1 returned Pf Dd2 inh 25.9%.
Screening O=C(O)C(c1cccc(O)c1)N1CCN(C2CCCCC2)C(=O)C1 (centres undefined) returned Pf Dd2 inh -8.8%.
`COc1ccc(CN2CCc3nn(CC4CC4)c(=O)n3CC2)c(Cl)c1OC` gave Pf Dd2 inh -21.8%.
CN(C)C[C@@H]1CN(S(C)(=O)=O)C[C@H]1NC(=O)c1ccc(Cn2ccnc2)o1 was read as Pf Dd2 inh 18.5%.
Screening Cc1c(CNCCCc2ccccc2)c(C(=O)O)c(C)n1Cc1ccc(Cl)cc1 returned Pf Dd2 inh 8.91µM*.
`COc1ccc2c(CNCCc3cccs3)c(C(=O)O)n(Cc3cccc(F)c3)c2c1` gave Pf Dd2 inh inactive.
Screening COc1ccc(N2CCN(CC(O)COc3ccc(C)c(C)c3)CC2)cc1 (centres undefined) returned Pf Dd2 inh 22.8%.
Screening O=C(Nc1ccc(F)c(Cl)c1)N1CCC2(CC1)SCC(=O)N2Cc1ccco1 returned Pf Dd2 inh -22.4%.
`Cc1ccccc1N1Cc2c(NCC3CCCCCC3)ncnc2N(C)CC1=O` gave Pf Dd2 inh inactive.
`CNc1cc(C2CC(NC(=O)COc3ccc(Cl)cc3C)C2)nc(N)n1` (centres undefined) gave Pf Dd2 inh 7.94µM*.
CCOc1ccc(Nc2c(S(=O)(=O)c3ccc(C)cc3)cnc3ccc(OC)cc23)cc1 was read as Pf Dd2 inh inactive.
`O=C(Cc1cccs1)N1CCC2(CC1)N=C(c1ccc(Cl)cc1)NO2` gave Pf Dd2 inh inactive.
CCN1CC2(CCC1=O)CCN(C(=O)[C@@](C)(N)Cc1ccccc1)CC2 was read as Pf Dd2 inh 2.1%.
`CC(=O)c1ccc(NC(=O)c2sc3nc4c(cc3c2N)N2CCC4CC2)cc1` gave Pf Dd2 inh -14.6%.
`c1cc(Cn2ccc3c(N4CCOCC4)nc(-c4cn[nH]c4)cc32)ccn1` gave Pf Dd2 inh 2.6%[44.1 µM].
`CCOc1ccc(-c2ccnc(N3CCNC(C)C3)n2)cc1C(=O)O` (centres undefined) gave Pf Dd2 inh 14.7%.
For COc1ccc(CNC(=O)C[C@@H]2CCNC[C@@H]2Cc2cc(-c3ccc(C(C)(C)C)cc3)on2)cc1 the results were Pf Dd2 inh -17.8%.
For COc1ccc2nc(C[C@@H]3C[C@@H](C(C)C)[C@H](CNCc4ccccc4)C=C3C)[nH]c2c1 the results were Pf Dd2 inh -15.1%[44.1 µM].
Screening COc1ccccc1-c1nnc2n1C(C(=O)NC(C)C)CC2 (centres undefined) returned Pf Dd2 inh -8.7%.
`O=C(c1ccc2c(c1)N(Cc1ccc(F)cc1)C(=O)c1ccccc1S2=O)N1CCOCC1` (centres undefined) gave Pf Dd2 inh -15.4%.
CN1CC(=O)N(c2ccccc2)Cc2c(NCc3ccc(F)cc3)ncnc21 was read as Pf Dd2 inh -15.2%.
Cc1cc(N2CCCCC2)nc2ccc(NC(=O)/C=C/c3ccc(OC(C)C)cc3)cc12 was read as Pf Dd2 inh 10µM*.
For Cc1cc2nc3n(c(=O)c2n1CC(=O)NCc1ccc(F)cc1)CCCC3 the results were Pf Dd2 inh 125.3%.
`Cc1cccc(Nc2nc(N)nc(N)c2S(=O)(=O)c2ccccc2)c1` gave Pf Dd2 inh inactive.
COc1cccc(CC(=O)N2CCCN(c3cc(-c4ccc(Br)cc4)[nH]n3)CC2)c1 was read as Pf Dd2 inh -16.4%.
Screening COc1ccc(C(=O)N2CCC(c3n[nH]c(=O)n3-c3ccc(C)cc3)CC2)c(OC)n1 returned Pf Dd2 inh -3.2%.
Screening CCn1cc2c3c(cccc31)CN(C(=O)CC(C)(C)C)CC2 returned Pf Dd2 inh -4.8%.
`C[C@@H]1CN(C(=O)c2coc(COc3cccc(F)c3)n2)C[C@H](C)O1` gave Pf Dd2 inh -4.3%.
Screening Cn1c([C@H]2CCN(Cc3ccc(Cl)cc3)C2)nc2ccccc21 returned Pf Dd2 inh inactive.
CCOc1ccccc1NC(=O)Cn1c(-c2ccc(F)cc2)nc(C)cc1=O was read as Pf Dd2 inh -19.2%.
For Cn1nnnc1SCCNCc1ccc(OCc2ccccc2)cc1 the results were Pf Dd2 inh inactive.
CCNCc1ccc(-c2ccc(Cl)cc2)o1 was read as Pf Dd2 inh 12.6µM*.
Cc1ccc(Nc2c3c(nc4nncn24)CCC3)cc1 was read as Pf Dd2 inh inactive.
For COc1ccc(-n2ncc(C(=O)NCCN3CCOCC3)c2C2CCN(C(=O)OC(C)(C)C)CC2)cc1 the results were Pf Dd2 inh -8.8%.
C[S+](=O)([O-])CCn1ncc2cc(OCC3CCN(Cc4cccs4)CC3)ccc21 was read as Pf Dd2 inh -6.6%[44.1 µM].
O=C(Nc1ccc2c(c1)CCC2)c1cc2n(n1)CC(c1ccc(Cl)cc1)OC2 (centres undefined) was read as Pf Dd2 inh -17.1%.
O=C(c1cccc(Cl)c1)N1CCC2(C1)C(=O)N(CCc1ccccc1)c1ccccc12 (centres undefined) was read as Pf Dd2 inh 7.94µM*!.
For Cc1ccc(-n2cccn2)c(-c2nccn2-c2ccc(C(N)=O)cc2)c1 the results were Pf Dd2 inh 11.1%.
Screening COCCNC(=O)C[C@@H]1C[C@H]2O[C@H](CNCc3ccccc3C)[C@@H](O)[C@H]2O1 returned Pf Dd2 inh -2.4%[44.1 µM].
`O=C(NC[C@H]1O[C@@H](CO)[C@@H](O)[C@H]1N1CCN(c2ccccn2)CC1)c1ccco1` gave Pf Dd2 inh -17.3%.
Screening N#Cc1ccc(C(=O)N2C[C@@H](Oc3ccccc3)C[C@H]2C(=O)N2CCCC2)cc1 returned Pf Dd2 inh 15.8%.
Screening COc1ccccc1OCc1cc(C(=O)NC(CO)C(C)C)n[nH]1 (centres undefined) returned Pf Dd2 inh -3.1%.
Screening CCOC(=O)c1cccc(NC(=O)CCn2c(-c3ccc(F)cc3)cc(C(=O)OCC)c2C)c1 returned Pf Dd2 inh 0.1µM*.
For CCC(=O)N1CCc2cc(Br)cc(S(=O)(=O)NCCc3ccccc3)c21 the results were Pf Dd2 inh -24.3%.
For COc1ccccc1OCC(=O)NCC(c1ccc(Cl)cc1)N1CCOCC1 (centres undefined) the results were Pf Dd2 inh -19.7%.
For c1ccc2sc([C@H]3CCN(CC4CCCCC4)C3)nc2c1 the results were Pf Dd2 inh 10µM*.
O=C1CC[C@@H](CN(Cc2ccncc2)C(=O)c2ccc3nccn3c2)N1 was read as Pf Dd2 inh 6.4%.
`O=C(c1ccc2c(c1)N(Cc1ccc(Cl)cc1)C(=O)c1ccccc1S2=O)N1CCOCC1` (centres undefined) gave Pf Dd2 inh 1.4%.
